Values joined by “and” are separate entries in the source; they are usually repeats but may differ in a detail not shown here. Equal values may be shown once. Screen size: about 5,500 compounds; about 2,000 (36%) were called active. Not shown: some 18% with an inconclusive outcome. Cut-off read from the data, not from the text of the source: active = normalized growth mostly below about 0.91 (no sharp cut-off); inconclusive = no clear call, values can overlap the other calls; inactive = mostly above about 0.92. The list shows a part of the results.
Assay: chemical genetic growth profiling, strain panel (AID 1159580);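 note: tested at 20 µM; growth read once vehicle control cultures reached saturation at 30 °C; 1 = growth at the plate median or of vehicle wells; lower values mean less growth of the strain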
Details: growth OD

Measured: normalized growth

COc1ccc(C(=O)O)c(O)c1OC
inactive: S. cerevisiae deletion strains, locus YAL013W, strain DEP1, hits give low values 1.05 | S. cerevisiae deletion strains, locus YBR021W, strain FUR4, hits give low values 1.03 | S. cerevisiae deletion strains, locus YBR229C, strain ROT2, hits give low values 1.02 | S. cerevisiae deletion strains, locus YCL029C, strain bik1, hits give low values 0.992 | S. cerevisiae deletion strains, locus YDL035C, strain GPR1, hits give low values 1.04 | S. cerevisiae deletion strains, locus YDL074C, strain BRE1, hits give low values 1.04 | S. cerevisiae deletion strains, locus YDL101C, strain DUN1, hits give low values 1.01 | S. cerevisiae deletion strains, locus YDL134C, strain PPH21, hits give low values 1.02 | S. cerevisiae deletion strains, locus YDL185W, strain tfp1, hits give low values 0.999 | S. cerevisiae deletion strains, locus YDL192W, strain arf1, hits give low values 0.984 | S. cerevisiae deletion strains, locus YDR101C, strain arx1, hits give low values 0.985 | S. cerevisiae deletion strains, locus YDR150W, strain NUM1, hits give low values 1.01 | S. cerevisiae deletion strains, locus YDR162C, strain NBP2, hits give low values 1.03 | S. cerevisiae deletion strains, locus YDR318W, strain mcm21, hits give low values 0.988 | S. cerevisiae deletion strains, locus YDR388W, hits give low values 0.988 | S. cerevisiae deletion strains, locus YDR502C, strain sam2, hits give low values 0.994 | S. cerevisiae deletion strains, locus YEL061C, strain CIN8, hits give low values 1.01 | S. cerevisiae deletion strains, locus YER110C, hits give low values 0.987 | S. cerevisiae deletion strains, locus YER155C, strain BEM2, hits give low values 1.01 | S. cerevisiae deletion strains, locus YER167W, strain BCK2, hits give low values 1.02 | S. cerevisiae deletion strains, locus YGL078C, strain dbp3, hits give low values 0.999 | S. cerevisiae deletion strains, locus YGL086W, strain mad1, hits give low values 0.994 | S. cerevisiae deletion strains, locus YGL248W, strain PDE1, hits give low values 1.02 | S. cerevisiae deletion strains, locus YGR078C, strain PAC10, hits give low values 1.04 | S. cerevisiae deletion strains, locus YGR135W, strain pre9, hits give low values 1 | S. cerevisiae deletion strains, locus YGR252W, strain gcn5, hits give low values 1.06 | S. cerevisiae deletion strains, locus YHR030C, strain SLT2, hits give low values 1.01 and 1 | S. cerevisiae deletion strains, locus YHR079C, strain IRE1 (second series), hits give low values 0.986 | S. cerevisiae deletion strains, locus YHR079C, strain IRE1, hits give low values 0.996 | S. cerevisiae deletion strains, locus YHR094C, strain hxt1, hits give low values 0.987 | S. cerevisiae deletion strains, locus YHR129C, strain ARP1, hits give low values 1.01 | S. cerevisiae deletion strains, locus YHR200W, strain rpn10, hits give low values 0.997 | S. cerevisiae deletion strains, locus YIL066C, strain RNR3, hits give low values 1.03 | S. cerevisiae deletion strains, locus YIL073C, strain SPO22, hits give low values 1.02 | S. cerevisiae deletion strains, locus YIL125W, strain kgd1, hits give low values 0.988 | S. cerevisiae deletion strains, locus YIR030C, strain dcg1, hits give low values 0.996 | S. cerevisiae deletion strains, locus YJL095W, strain BCK1, hits give low values 1.04 and 1.01 | S. cerevisiae deletion strains, locus YJL134W, strain LCB3, hits give low values 1.01 | S. cerevisiae deletion strains, locus YJL168C, strain set2, hits give low values 0.997 | S. cerevisiae deletion strains, locus YJL187C, strain SWE1 (second series), hits give low values 1.01 | S. cerevisiae deletion strains, locus YJR043C, strain POL32, hits give low values 1.05 | S. cerevisiae deletion strains, locus YJR066W, strain TOR1, hits give low values 0.938 | S. cerevisiae deletion strains, locus YKL009W, strain mrt4, hits give low values 1.01 | S. cerevisiae deletion strains, locus YKL068W, hits give low values 0.989 | S. cerevisiae deletion strains, locus YKL085W, strain MDH1 (second series), hits give low values 0.996 | S. cerevisiae deletion strains, locus YKL085W, strain MDH1, hits give low values 0.996 | S. cerevisiae deletion strains, locus YKL190W, strain CNB1, hits give low values 1.01 | S. cerevisiae deletion strains, locus YKR001C, strain vps1, hits give low values 0.97 | S. cerevisiae deletion strains, locus YLR039C, strain RIC1, hits give low values 1.09 | S. cerevisiae deletion strains, locus YLR058C, strain SHM2, hits give low values 1.01 | S. cerevisiae deletion strains, locus YLR102C, strain apc9, hits give low values 0.996 | S. cerevisiae deletion strains, locus YLR113W, strain HOG1, hits give low values 1 | S. cerevisiae deletion strains, locus YLR262C, strain YPT6, hits give low values 1.12 | S. cerevisiae deletion strains, locus YLR268W, strain sec22, hits give low values 0.996 | S. cerevisiae deletion strains, locus YLR330W, strain CHS5, hits give low values 1.01 | S. cerevisiae deletion strains, locus YLR342W, strain FKS1 (second series), hits give low values 1.01 | S. cerevisiae deletion strains, locus YLR371W, strain rom2, hits give low values 0.981 | S. cerevisiae deletion strains, locus YLR418C, strain cdc73, hits give low values 1.04 | S. cerevisiae deletion strains, locus YML016C, strain PPZ1, hits give low values 1.01 | S. cerevisiae deletion strains, locus YML032C, strain rad52, hits give low values 1 | S. cerevisiae deletion strains, locus YML124C, strain tub3, hits give low values 0.997 | S. cerevisiae deletion strains, locus YMR078C, strain ctf18, hits give low values 0.998 | S. cerevisiae deletion strains, locus YMR223W, strain ubp8, hits give low values 0.996 | S. cerevisiae deletion strains, locus YMR307W, strain GAS1, hits give low values 1.22 | S. cerevisiae deletion strains, locus YNL067W, strain RPL9B, hits give low values 1.02 | S. cerevisiae deletion strains, locus YNL128W, strain TEP1, hits give low values 1.01 | S. cerevisiae deletion strains, locus YNL153C, strain GIM3, hits give low values 1.01 | S. cerevisiae deletion strains, locus YNL183C, strain NPR1, hits give low values 0.938 | S. cerevisiae deletion strains, locus YNL233W, strain BNI4, hits give low values 1.02 | S. cerevisiae deletion strains, locus YNL250W, strain rad50, hits give low values 0.991 | S. cerevisiae deletion strains, locus YNL271C, strain bni1, hits give low values 0.995 | S. cerevisiae deletion strains, locus YNL298W, strain CLA4, hits give low values 1.01 | S. cerevisiae deletion strains, locus YNL307C, strain MCK1, hits give low values 0.988 | S. cerevisiae deletion strains, locus YNR052C, strain pop2, hits give low values 0.981 | S. cerevisiae deletion strains, locus YOL012C, strain htz1 0.918 | S. cerevisiae deletion strains, locus YOL147C, strain pex11, hits give low values 0.988 | S. cerevisiae deletion strains, locus YOR061W, strain CKA2, hits give low values 1.01 | S. cerevisiae deletion strains, locus YOR069W, strain VPS5, hits give low values 1.01 | S. cerevisiae deletion strains, locus YOR136W, strain idh2, hits give low values 0.991 | S. cerevisiae deletion strains, locus YOR144C, strain elg1, hits give low values 0.991 | S. cerevisiae deletion strains, locus YOR184W, strain ser1, hits give low values 0.998 | S. cerevisiae deletion strains, locus YOR231W, strain MKK1, hits give low values 1 | S. cerevisiae deletion strains, locus YOR316C, strain cot1, hits give low values 0.992 | S. cerevisiae deletion strains, locus YPL256C, strain CLN2, hits give low values 1.02 | S. cerevisiae deletion strains, locus YPR119W, strain clb2, hits give low values 0.993 | S. cerevisiae deletion strains, locus YPR141C, strain kar3, hits give low values 0.989 | S. cerevisiae deletion strains, locus YPR163C, strain tif3, hits give low values 0.984 | S. cerevisiae deletion strains, locus YPR167C, strain met16, hits give low values 0.99 | S. cerevisiae deletion strains, strain wtn01, hits give low values 0.983 | S. cerevisiae strains, strain wild type, hits give low values 1.01

Reference: PubChem BioAssay AID1159580 (chemical genetic matrix, 2015)
